Laboratory results from PubChem BioAssay (NCI).
The panel holds about 79,000 compounds, 15% with a hit somewhere; the sample as a whole holds those more often. Active and inactive are the calls of the source. Cut-off read from the data, not from the text of the source: active = growth inhibition above about 70%; inactive = the rest.

Test: NCI Yeast Anticancer Drug Screen. Data for the mlh1 rad18 strain (AID 175)
Settings: S. cerevisiae mlh1 rad18 strain growth inhibition, stronger effect = higher value; at 50.0 µM unless noted
Procedure, shortened: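 Yeast w/ defined DNA-repair lesions; compound exposure; growth vs vehicle controls → % inhibition.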

For `O=C1C(CN2CCCC2)CCCC1CN1CCCC1` (stereo not given), which growth inhibition is on record?
Its growth inhibition is -10.1% (inactive).

Which growth inhibition does the source give for `CC(C)(O)CCO` here?
The growth inhibition was -33.1% (inactive).

With `CC(C)CCC[C@@H](C)C1CCC2[C@@H]3CCC4C[C@@H](CCC=C(c5cc(Cl)c(O)c(C(=O)O)c5)c5cc(Cl)c(O)c(C(=O)O)c5)CC[C@]4(C)C3CC[C@@]21C` (stereo not given in full) as the compound, how does the growth inhibition read?
The growth inhibition was -45.9% (inactive).

Which growth inhibition does the source give for `CN1C(=O)C(c2c[nH]c3ccccc23)N(C)C(=O)C1c1c[nH]c2ccccc12` (stereo not given) here?
Its growth inhibition is -20% (inactive).

With `Cc1c2c(c(O)c3sccc13)C(C)(C)OC2=O` as the compound, how does the growth inhibition read?
The growth inhibition was -3.1% (inactive).

Which growth inhibition does the source give for `Cc1cc(C)c(S(=O)(=O)Oc2ccccc2)c(C)c1` here?
The growth inhibition was -36.7% (inactive).

For `O=C1CSC(c2ccc([N+](=O)[O-])cc2)N1c1ccc(-n2c(-c3ccccc3)nc3ccccc3c2=O)cc1` (stereo not given), which growth inhibition is on record?
Its growth inhibition is 13.2% (inactive).

For `CC(C)c1ccccc1O`, which growth inhibition is on record?
The growth inhibition was 22.4% (inactive).

Which growth inhibition does the source give for `COc1ccc(NC(=S)N/N=C(\C)c2ccccn2)cc1` here?
The growth inhibition was 84.8% (active).

For `COc1ccc(-[n+]2nc(S(=O)(=O)O)c(/C=C/c3ccc(N(C)C)cc3)cc2C#N)cc1`, which growth inhibition is on record?
Its growth inhibition is -9.5% (inactive).

For `Cn1c(=O)c(C(=O)Nc2nc(C34CC5CC(CC(C5)C3)C4)cs2)c(O)c2ccccc21`, which growth inhibition is on record?
Its growth inhibition is -30.6% (inactive).

For `O=C(COc1ccc(Cl)cc1)Nc1cc(Cl)c(Cl)cc1Cl`, which growth inhibition is on record?
Its growth inhibition is 1.3% (inactive).

Which growth inhibition does the source give for `CC(O)c1cccc(NC(=O)NC2CCCCC2)c1` (stereo not given) here?
The growth inhibition was 27.8% (inactive).

For `Cc1cc(C)c2nccc(NCCCN(C)C)c2c1[N+](=O)[O-]`, which growth inhibition is on record?
Its growth inhibition is -78.5% (inactive).

For `CNC(=O)Nc1c(C)cccc1C`, which growth inhibition is on record?
The growth inhibition was 4.05% (inactive).

For `Clc1cc2cc3cccc[n+]3cc2cc1Cl`, which growth inhibition is on record?
Its growth inhibition is 3.7% (inactive).

For `CCOC(=O)CN(Cn1cncn1)Cn1cncn1`, which growth inhibition is on record?
The growth inhibition was 10.8% (inactive).

Which growth inhibition does the source give for `CC(C)(O)CCNc1ncnc2c1ncn2C1OC(CO)C(O)C1O` (stereo not given) here?
Its growth inhibition is 13.8% (inactive).

For `Clc1ccc(/C=C/c2nc(Cl)c(-c3ccc(Cl)cc3)c(Cl)n2)cc1`, which growth inhibition is on record?
The growth inhibition was 5.3% (inactive).

With `N#CC(c1ccccc1)c1ccc2ccccc2n1` (stereo not given) as the compound, how does the growth inhibition read?
Its growth inhibition is -0.9% (inactive).

With `O=C(O)CCNCCC(=O)O` as the compound, how does the growth inhibition read?
The growth inhibition was 9.7% (inactive).

For `O=C(O)/C(=C/c1cccs1)c1ccc(F)cc1`, which growth inhibition is on record?
The growth inhibition was 3.75% (inactive).

With `COc1cc(C(=O)NNC(=O)c2ccc(Cl)c(Cl)c2)cc(OC)c1OC` as the compound, how does the growth inhibition read?
Its growth inhibition is 34.9% (inactive).

With `COC(=O)C(CCCCCCCC(C(=O)OC)c1nc2n(c1O)C(=N)N=N2)c1nc2n(c1O)C(=N)N=N2` (stereo not given) as the compound, how does the growth inhibition read?
The growth inhibition was 4.75% (inactive).

With `CC(C)(C)C1C=C(Sc2ccccc2)C(=O)O1` (stereo not given) as the compound, how does the growth inhibition read?
The growth inhibition was 30.1% (inactive).

With `COc1ccc(/C(C)=C\C(=O)O)c(O)c1OC` as the compound, how does the growth inhibition read?
Its growth inhibition is 7.8% (inactive).

For `O=C1CSC(c2cccc([N+](=O)[O-])c2)N1c1nncs1` (stereo not given), which growth inhibition is on record?
The growth inhibition was 5.5% (inactive).

Which growth inhibition does the source give for `CCC1(C=O)C(=O)NC(=O)N1C` (stereo not given) here?
Its growth inhibition is 6.45% (inactive).

Which growth inhibition does the source give for `O=C(C[n+]1ccccc1)c1ccc(O)c(I)c1` here?
Its growth inhibition is 7.4% (inactive).

Which growth inhibition does the source give for `O=C1C2C3ON(c4ccccc43)C2C(=O)N1c1ccccc1` (stereo not given) here?
The growth inhibition was -3.55% (inactive).

Which growth inhibition does the source give for `CCCCCN=C(N)C(N)=NCCCCC` here?
Its growth inhibition is 24.9% (inactive).

Which growth inhibition does the source give for `CC1=CC(C)C(C(=O)OCC(C)C)C(C(=O)OCC(C)C)C1` (stereo not given) here?
The growth inhibition was -22.4% (inactive).

For `CCCOC(=O)N(C)c1ccccc1`, which growth inhibition is on record?
The growth inhibition was -2.1% (inactive).

For `N#CC1CC2CC1C1OC21` (stereo not given), which growth inhibition is on record?
The growth inhibition was -5.9% (inactive).

With `C/C=C/C=C/C(=O)OCCCC` as the compound, how does the growth inhibition read?
The growth inhibition was -1.75% (inactive).

For `Cc1c(OCCCOc2ccc3c(=O)cc(-c4ccccc4)oc3c2C)ccc2c(=O)cc(-c3ccccc3)oc12`, which growth inhibition is on record?
The growth inhibition was -31.8% (inactive).

Which growth inhibition does the source give for `O=c1[nH]c2ccc([N+](=O)[O-])cc2nc1/C(=N/Nc1ccccc1)C(O)c1ccco1` (stereo not given) here?
The growth inhibition was 12.9% (inactive).

For `COc1cccc(C)c1O`, which growth inhibition is on record?
The growth inhibition was 3.3% (inactive).

With `CC(NC(C#N)CC12CC3CC(CC(C3)C1)C2)c1ccccc1` (stereo not given) as the compound, how does the growth inhibition read?
Its growth inhibition is -30.6% (inactive).

With `CCOC(=O)/C(SC#N)=C(/N)N1CCCC1` as the compound, how does the growth inhibition read?
Its growth inhibition is -14.2% (inactive).
